# Laboratory results: PubChem BioAssay (EPA / NIEHS)
# Several values for one entry are separate records, joined by “and”; a condition that tells them apart may be missing. Identical values can stand only once. Where a structure was tested more than once in an assay, its records may differ in their call. Activity calls are given as the source filed them. Rule for the calls: active = hit-call score of the fitted dose curve at least 0.9, where 1 is the maximum; inactive = score below 0.9.
# Read-out: Interleukin-1 alpha (IL1a), IL1A (gene 3552)
# Assay: BSK_BF4T_IL1a: BioMAP Diversity Plus: BF4T Assay for Interleukin-1 alpha (IL1a) Biomarker Activity (AID 2284264)
# Conditions: primary human bronchial epithelial cells with fibroblasts
# Description: BSK_BF4T is a cell-based, multiplexed-readout assay that uses bronchial epithelial cells and dermal fibroblasts, a human vascular primary cell, with measurements taken at 24 hours after chemical dosing in a microplate: 96-well plate.BSK_BF4T_IL1a is an assay component measured in the BSK_BF4T assay. It measures IL-1a antibody related to regulation of gene expression using ELISA technology.Data from the assay component BSK_BF4T_IL1a was analyzed at the endpoint, BSK_BF4T_IL1a, in the positive analysis fitting direction relative to DMSO as the negative control and baseline of activity. Using a type of binding reporter, gain or loss-of-signal activity can be used to understand protein changes. To generalize the intended target to other relatable targets, this assay endpoint is annotated to the 'cytokine' intended target family, where the subfamily is 'interleukins'.
# The levels of cell surface (or secreted, indicated by the prefix "s") biomarker endpoints were measured by ELISA. Overt cytotoxicity to cells in confluent adherent cultures (all systems other than the BT system) was assessed by measuring total protein levels using sulforhodamine B (SRB) staining in parallel cultures at the time of biomarker measurements, indicated as SRB endpoints. For proliferation assays for adherent cell types, individual cell types are cultured at sub-confluence and relative cell numbers quantified by SRB staining at time points optimized for each system (48 h: 3C and CASM3C systems; 72 h: BT and HDF3CGF systems; 96 h: SAg system). SRB was performed by staining cells with 0.1% SRB after fixation with 10% TCA and reading wells at 560 nm.Viability and proliferation of PBMC (T cells) was quantified by Alamar Blue reduction for the SAg and BT systems. For PBMC viability (referred to as PBMC Cytotoxicity within the assay endpoint names), cells were plated (75,000/well in a 96-well plate) and then chemical samples added for 1 h before addition of activators, SEB and TSST-1 (20 ng/mL final concentration each). Cells were incubated for 90 h. Then, Alamar Blue (20 uL/well) (Invitrogen, Cat DAL1100) was added for 6 h, and the plates were read with a fluorescence microplate reader at 546/580 nm (excitation/emission). For PBMC proliferation, cells were plated and activated as above but incubated for only 16 h prior to addition of Alamar Blue. Plates were read after 6 h.
Compound,outcome,AC50
FC(F)(F)C(F)(F)C(F)(F)C(F)(F)C(F)(F)C(F)(F)C(F)(F)CCI,inactive,–
O=C(O)C(F)(F)C(F)(F)C(F)(F)C(=O)O,inactive,–
OCCCCC(F)(F)C(F)(F)C(F)(F)C(F)(F)F,inactive,–
CO[Si](C)(CCC(F)(F)C(F)(F)C(F)(F)C(F)(F)C(F)(F)C(F)(F)F)OC,inactive,–
OCC(O)CC(F)(F)C(F)(F)C(F)(F)C(F)(F)F (stereo not given),inactive,–
O=S(=O)(O)CCC(F)(F)C(F)(F)C(F)(F)C(F)(F)C(F)(F)C(F)(F)C(F)(F)C(F)(F)F,inactive,–
NCC(F)(F)C(F)(F)C(F)(F)C(F)(F)C(F)(F)C(F)(F)F,inactive,–
FC(F)(F)C(F)(F)C(F)(F)C(F)(F)C(F)(F)C(F)(F)CC[Si](Cl)(Cl)Cl,inactive,–
O=C(Cl)C(F)(F)C(F)(F)C(F)(F)C(F)(F)C(F)(F)C(F)(F)F,inactive,–
O=S(=O)(Cl)C(F)(F)C(F)(F)C(F)(F)C(F)(F)C(F)(F)C(F)(F)C(F)(F)C(F)(F)F,inactive,46.3 µM (active)
NC(=O)C(F)(F)C(F)(F)C(F)(F)C(F)(F)C(F)(F)C(F)(F)C(F)(F)F,inactive,–
O=C(O)CCC(F)(F)C(F)(F)C(F)(F)F,inactive,–
CCN(CCO)S(=O)(=O)C(F)(F)C(F)(F)C(F)(F)C(F)(F)C(F)(F)C(F)(F)C(F)(F)C(F)(F)F,inactive,–
NC(=O)C(F)(F)C(F)(F)C(F)(F)C(F)(F)C(N)=O,inactive,–
OCCCC(F)(F)C(F)(F)C(F)(F)C(F)(F)C(F)(F)C(F)(F)C(F)(F)C(F)(F)F,–,46.4 µM (active) and 45.7 µM (active)
NCC(F)(F)C(F)(F)C(F)(F)C(F)(F)C(F)(F)C(F)(F)C(F)(F)C(F)(F)F,inactive,–
O=C(O)C(F)(F)C(F)(F)C(F)(F)C(F)(F)C(F)(F)C(F)(F)C(F)F,inactive,–
FC(F)(F)C(F)(F)C(F)(F)CC1CO1 (stereo not given),inactive,–
O=S(=O)(O)CCC(F)(F)C(F)(F)C(F)(F)C(F)(F)F,inactive,–
NC(=O)C(F)(F)C(F)(F)C(F)(F)F,inactive,–

Compound,outcome,AC50
NS(=O)(=O)C(F)(F)C(F)(F)C(F)(F)C(F)(F)C(F)(F)C(F)(F)F,inactive,–
CNS(=O)(=O)C(F)(F)C(F)(F)C(F)(F)C(F)(F)C(F)(F)C(F)(F)C(F)(F)C(F)(F)F,inactive,–
C=C(C)C(=O)OCC(F)(F)C(F)(F)C(F)(F)C(F)F,inactive,–
C=CC(=O)OCC(F)(F)C(F)(F)C(F)(F)COC(=O)C=C,–,40.5 µM (active) and 41.3 µM (active)
O=C(O)CCC(F)(F)C(F)(F)C(F)(F)C(F)(F)C(F)(F)C(F)(F)C(F)(F)F,inactive,–
OC(O)C(F)(F)C(F)(F)F,inactive,–
O=S(=O)(OCC(F)(F)F)C(F)(F)C(F)(F)C(F)(F)C(F)(F)F,inactive,–
O=C(O)C(F)(F)C(F)(F)C(F)(F)OC(F)(F)F,inactive,–
OCC(F)(F)C(F)(F)C(F)(F)CO,inactive,–
OCC(O)CC(F)(F)C(F)(F)C(F)(F)C(F)(F)C(F)(F)C(F)(F)C(F)(F)C(F)(F)F (stereo not given),inactive,–
O=C(O)C(F)(F)C(F)(F)C(F)(F)OC(F)(C(F)(F)F)C(F)(F)F,inactive,–
NC(=O)C(F)(F)C(F)(F)C(F)(F)C(F)F,inactive,–
C=CC(=O)OCCC(F)(F)C(F)(F)C(F)(F)C(F)(F)F,inactive,–
O=C(Cl)C(F)(F)C(F)(F)C(F)(F)C(F)(F)C(F)(F)C(F)(F)C(F)(F)F,inactive,–
O=C(F)C1(F)C(F)(F)C(F)(F)C(F)(F)C(F)(F)C1(F)F,inactive,–
COC(F)(C(F)F)C(F)(F)F (stereo not given),inactive,–
O=C(O)C(F)(F)OC(F)(F)C(F)(F)OC(F)(F)C(F)(F)OC(F)(F)F,inactive,–
OCC(F)(F)C(F)(F)C(F)(F)C(F)(F)C(F)(F)C(F)(F)C(F)(F)C(F)(F)CO,inactive,–
OCC(F)(F)C(F)(F)C(F)(F)C(F)(F)C(F)(F)C(F)(F)CO,inactive,–
